Data on 31 compounds can be found in PubChem BioAssay (NCATS).

Each structure is given as a SMILES string. Records with an inconclusive call do not appear. Active and inactive are the calls of the source. The call rests on the fitted dose curve; in most records, active means well fitted curve in the direction sought with a large enough effect; inconclusive means small, poorly fitted or top-dose-only effect, or another doubt; inactive means no such curve, though single readings can be large; an effect the other way counts as inactive or inconclusive. Where a SMILES comes first, the peptide text is derived from it.

Test [1] can be described thus: P-glycoprotein substrates identified in KB-8-5-11 adenocarcinoma cell line, qHTS therapeutic library screen (AID 1346987). Further: nearly all actives have a fitted effect of over 65% in size. In short, it runs like this: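 KB-8-5-11, a colchicine-selected P-gp-overexpressing KB-3-1 subline, was grown without colchicine for the assay. Cells were seeded at 500 cells/well, dosed in concentration-response and incubated 72 h at 37 degree C, 5% CO2. Viability was read by CellTiter-Glo luminescence.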

Test [2] has as its system Zika virus NS2B-NS3 protease (linked construct). Nature of the test: Primary screen NINDS Rhodamine qHTS for Zika virus inhibitors (AID 1347160). Further: nearly all actives have a fitted effect of over 55% in size. Further: potency means the concentration at half of the fitted maximal effect. In short, it runs like this:
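In 10 mM Tris-HCl pH 8.0 containing 0.01% Tween 20, linked NS2B-NS3 protease (25 nM final) is exposed to test compounds for 15 min. Cleavage of 1.5 microM Rhodamine110 substrate is tracked by fluorescence over 15 min.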

Test [3] shares this test system. Description: Confirmatory screen NINDS AMC qHTS for Zika virus inhibitors (AID 1347152). Further: potency means the concentration at half of the fitted maximal effect; nearly all actives have a fitted effect of over 70% in size. In short, it runs like this: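 Enzyme (1 nM, linked construct) was preincubated with compound for 15 minutes at room temperature in 10 mM Tris-HCl pH 8.0 with 0.01% Tween 20. Bz-Nle-Lys-Arg-Arg-AMC was then added to 10 microM, and AMC fluorescence was recorded immediately and after 15 minutes.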
A general note: qHTS replaces the single test concentration by a dilution series.

Test [4] is described as follows: Confirmatory screen GU Rhodamine qHTS for Zika virus inhibitors qHTS (AID 1347157). Further: potency means the concentration at half of the fitted maximal effect; nearly all actives have a fitted effect of over 70% in size. In outline:
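Buffer 10 mM Tris-HCl pH 8.0, 0.01% Tween 20. Unlinked protease 25 nM; compound preincubation 15 min, RT, protected from light. Substrate Rhod110, 1.5 microM; ~15% conversion in 15 min.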

A short description of test [5]: ZIKV-mCherry secondary qHTS for Zika virus inhibitors (AID 1347158). Further: potency means the concentration at half of the fitted maximal effect. In short, it runs like this: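 Vero cells (5,000/well) were given compound, then infected with ZIKV-mCherry at MOI 1 for 48–72 h at 37 °C. After PFA fixation and Hoechst staining, imaging gave percent mCherry-positive cells. The positivity threshold was RFU above 450, 3 SD over negative controls.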

Test [6] concerns Zika virus NS2B-NS3 protease (unlinked complex). Nature of the test: Primary screen GU Rhodamine qHTS for Zika virus inhibitors: Unlinked NS2B-NS3 protease assay (AID 1347159). Further: nearly all actives have a fitted effect of over 60% in size. Further: potency means the concentration at half of the fitted maximal effect. In outline: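 Percent inhibition derives from the 15-min fluorescence change (ex 480, em 540 nm), normalized to no-enzyme and no-inhibitor wells. Reactions contained 25 nM NS2B-NS3 complex and 1.5 microM substrate in 10 mM Tris-HCl pH 8.0.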

Test [7] in a line: Confirmatory screen NINDS Rhodamine qHTS for Zika virus inhibitors (AID 1347161). Further: potency means the concentration at half of the fitted maximal effect; nearly all actives have a fitted effect of over 60% in size. In short, it runs like this:
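Aprotinin served as in-plate control. Conditions: 25 nM linked NS2B-NS3, pH 8.0 Tris buffer, titrated compounds, 15 min preincubation and 15 min reaction with 1.5 microM Rhod110 substrate at room temperature.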

Test [8] concerns Zika virus NS2B-NS3 protease (linked). Nature of the test: 384 well plate NINDS AMC confirmatory qHTS for Zika virus inhibitors (AID 1347163). Further: potency means the concentration at half of the fitted maximal effect; nearly all actives have a fitted effect of over 50% in size. In outline: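 Linked NS2B-NS3 protease (final 5 nM, 30 nM or 60 nM) was preincubated with compounds (final up to 1 mM) for ~15 minutes. Ac-VKTGKR-AMC substrate (final 30 microM) then reacted for 25 minutes at room temperature in the dark. Fluorescence (ex 355/em 460 nm) was normalized to no-enzyme and no-inhibitor controls.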

The subject of test [9] is Zika virus NS2B-NS3 protease (linked construct). Nature of the test: 384 well plate NINDS Rhodamine confirmatory qHTS for Zika virus inhibitors (AID 1347164).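 Further: fluorescence from protease cleavage of Ac-LKRR-rhodamine 110 substrate; potency means the concentration at half of the fitted maximal effect; nearly all actives have a fitted effect of over 65% in size.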 In short, it runs like this:
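Enzyme (final 5/30/60 nM) + cpd (DMSO), ~15 min; add Ac-LKRR-Rd 10 microM final; 25 min RT, dark; FI ex 485/em 538; normalized to no-enzyme, no-inhibitor ctrls; aprotinin intraplate ctrl.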

A short description of test [10]: Vero cells viability qHTS for Zika virus inhibitors (AID 1347167). In short, it runs like this:
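Cells seeded at 2.5 x 10^5 cells/mL in DMEM with 4% FBS and attached overnight at 37 degrees C, then exposed to compound for 24 to 48 hours. Viability read as ATP content by CellTiter Glo luminescence.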

For test [11], the system named is Zika virus NS2B-NS3 protease (unlinked complex). Nature of the test: Confirmatory screen GU AMC qHTS for Zika virus inhibitors (AID 1347153).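 Further: enzyme at 25 nM with substrate at 10 µM below its Km of 18.3 µM; potency means the concentration at half of the fitted maximal effect; nearly all actives have a fitted effect of over 70% in size.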 In outline: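 Compounds were preincubated 15 min at room temperature with 25 nM noncovalent NS2B-NS3 protease at pH 8.0; AMC substrate added at 10 microM and 15-min fluorescence gain (340/450 nm) converted to percent inhibition, fitted 4-parameter.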

As to `CC1=C2C(=O)C=C(CO)C2C2OC(=O)C(CS(=O)(=O)O)C2C(OC(=O)Cc2ccc(O)cc2)C1` (stereo unspecified), the Potency result in test [1] and in [2] was “inactive” each time.
For `C/C(=C\CCC(C)(C)O)CCO[C@@H]1O[C@H](CO[C@@H]2O[C@@H](C)[C@H](O)[C@@H](O)[C@H]2O)[C@@H](O)[C@H](O)[C@H]1O`, the Potency entry in [1] and in [2] was “inactive” each time.
In the case of `COc1cnc(-c2ccc(Cn3c(CC(C)(C)C(=O)O)c(SC(C)(C)C)c4cc(OC[C@@H]5Cc6ccccc6N5C(C)=O)ccc43)cc2)nc1`, the Potency in test [3] is 12.2 µM (active); in test [4], 1.53 µM (active); in [5] it was 10 µM (active); in [6], 3.98 µM (active); in test [2] it was 3.16 µM (active); in test [7], 2.43 µM (active). For the same compound, the Potency in test [8] was 0.631 µM (active); in test [9] it was 1.78 µM (active). For the same compound, in test [10], the compound was classed as inactive.
With `OC[C@H]1O[C@@H](OCCc2ccccc2)[C@H](O)[C@@H](O)[C@@H]1O`, the Potency result in [1] and in test [2] was “inactive” throughout.
`CCOc1ccc(-c2cc(NC(=O)c3c(F)cccc3F)c(C(=O)O)s2)cc1`: the Potency in test [3] is 17.5 µM (active); in test [11], 27.8 µM (active); in [4] it was 4.41 µM (active); in test [2] it was 5.01 µM (active); in test [7], 3.12 µM (active); in test [8] it was 7.08 µM (active). In test [9], the Potency was 5.01 µM (active). For the same compound, the compound was classed as inactive in test [10].
For the compound `O=C(/C=C/c1ccc(O)c(O)c1)OC[C@H]1O[C@@H](OC2CCCCC2O)[C@H](O)[C@@H](O)[C@@H]1O` (stereo partly specified), the Potency entry in [1] and in test [2] was “inactive” in each case.
As for `C=CCC/C=C/C#CCCCCCCCC[C@H]1C(=O)O[C@H](C)[C@@H]1O`, the Potency result in [1] and in test [2] was “inactive” throughout.
Take `CC1=CC(=O)CC(C)(C)C1/C=C/C(C)OC1OC(COC2OCC(O)C(O)C2O)C(O)C(O)C1O` (stereo unspecified): the Potency result in test [1] and in test [2] was “inactive” throughout.
Take `N#Cc1cccc(-c2c[nH]c3ncnc(N4CCOCC4)c23)c1`: the Potency entry in test [6] and in test [2] was “inactive” in each case.
As to `COc1ccc(N2CCN(CCCNC(=O)Cn3c(=O)c4cccn4c4c(C)ccnc43)CC2)cc1`, the Potency result in test [6] and in test [2] was “inactive” in each case.
Regarding `CSC(=O)OCC1=C[C@@H]2OC(=O)C3=CO[C@@H](O[C@@H]4O[C@H](CO)[C@@H](O)[C@H](O)[C@H]4O)[C@H]1[C@@H]32`, the Potency result in test [6] and in [2] was “inactive” each time.
With `CC(=O)O[C@@H]1C(O)C[C@@]2(C)C(CC[C@@H](C)C23Cc2c(O)cc4c(c2O3)CNC4=O)C1(C)C` (stereo partly specified), in [2], the Potency result is “inactive”.
On to `COc1cc(O)c(C(=O)O)c(CCc2ccccc2)c1`, for which the Potency in test [2] is 22.4 µM (active).
On to `O=C(OC[C@H]1O[C@H](O[C@H]2CO[C@H](CO)[C@@H](O)[C@@H]2O)[C@H](O)[C@@H](O)[C@H]1O)c1ccccc1`, for which the Potency result in test [6] and in test [2] was “inactive” throughout.
For `C=CCc1cc(OC)c(OC(C)C(O)c2ccc(O)c(OC)c2)c(OC)c1` (stereo unspecified), in test [2], the Potency entry was “inactive”.
Regarding `C/C=C/C=C/C(O)=C1/C(=O)[C@]2(C)C3/C(=C(O)/C=C/C=C/C)C(=O)C4(C)C1[C@]1(C)O[C@@]4(O)[C@@]3(C)O[C@@]12O`, the Potency entry in test [6] and in test [2] was “inactive” in each case.
In the case of `CC1OC(OC2C(OC(=O)[C@]34CCC(C)(C)C[C@H]3C3=CCC5[C@@]6(C)CC[C@H](OC7OC(C(=O)O)C(O)C(O)C7O)C(C)(C)C6CC[C@@]5(C)[C@]3(C)CC4O)OC(CO)C2O)C(O)C(O)C1OC1OCC(O)C(O)C1O` (stereo partly specified), the Potency entry in test [2] is “inactive”.
Regarding `C[C@H]1[C@@H](O)[C@H](O)C2[C@]3(C)C([C@@H](O)[C@H]4OC(=O)[C@@H]1[C@@]24C)[C@](C)(O)C=C[C@H]3O[C@@H]1O[C@H](CO)[C@@H](O)[C@H](O)[C@H]1O` (stereo partly specified), the Potency entry in [6] and in test [2] was “inactive” in each case.
Take `C=C[C@]1(C)C[C@@H](OC(=O)CSC2C[C@H]3CC[C@@H](C2)N3C)[C@]2(C)[C@H](C)CC[C@]3(CCC(=O)[C@H]32)[C@@H](C)[C@@H]1O` (stereo partly specified): the Potency result in test [6] and in test [2] was “inactive” each time.
Turning to `CC[C@@H](C)[C@H](N)C(=O)N1Cc2ccccc2C1`, the Potency entry in test [6] and in test [2] was “inactive” throughout.
Consider `C/C=C1/CC2C(=O)Nc3cc(O)c(OC)cc3C(=O)N2C1` (stereo unspecified), for which the Potency result in [6] and in [2] was “inactive” in each case.
Take `O=C(Cc1ccc(Cl)cc1)Nc1cnccc1C(=O)O`: the Potency result in test [6] and in test [2] was “inactive” each time.
For the compound `CC(CNS(=O)(=O)C(C)C)c1ccc(-c2ccc(C#N)cc2)cc1` (stereo unspecified), the Potency result in test [2] is “inactive”.
As for `CC1C2=CC(=O)OC2(O)CC2C1CCC1C(C)(C)CCC(O)C21C` (stereo unspecified), the Potency result in [2] was “inactive”.
With `Cc1ccc(COC(=O)N2CC[C@@H](CNc3ncccn3)[C@@H](F)C2)cc1`, the Potency entry in test [6] and in [2] was “inactive” in each case.
Regarding `C=C1C(O)CCC2(C)CC3(OC)OC(=O)C(C)=C3CC12` (stereo unspecified), in test [2], the Potency entry is “inactive”.
With `C=C1C[C@@]2(O)O[C@@]3(C[C@H]2C(C)C)[C@@H](C)CC[C@@H]13`, the Potency entry in [2] was “inactive”.
In the case of `COc1cc(Cc2cnc(N)nc2N)c(C(C)C)cc1OC`, the Potency entry in test [6] is “inactive”.
With `CC(=O)NC(Cc1ccccc1)C(=O)NC(C(=O)O)C(C)C` (stereo not drawn) (Ac-Phe-Val-OH; configuration not given here), the Potency entry in test [6] and in [2] was “inactive” each time.
In the case of `COc1c2cc(c(O)c1OC)CCCCC(O)CCc1ccc(O)c-2c1` (stereo unspecified), the Potency entry in test [6] and in [2] was “inactive” in each case.
In the case of `COC(=O)C(CC1(OC(=O)C(C)C)c2ccccc2N2C(=O)C(C)(C)N(O)C21)n1cnc2ccccc2c1=O` (stereo unspecified), the Potency entry in test [6] and in [2] was “inactive” throughout.
